For test [1], the target named is Lysosomal acid glucosylceramidase (Homo sapiens) (UniProt P04062). The test can be described thus: Glucocerebrosidase-p2 (AID 348; in the data active = potency below about 10 µM; also: potency is read from the fitted curve at half-maximal effect). The settings on record: purified GBA, blue fluorogenic substrate, 40 min. In outline:
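Compounds titrated from 0.6 nM upwards against 0.2 nM enzyme in pH 5.9 citric acid/KH2PO4, taurocholate, tween-20; blue fluorogenic substrate 80 uM, 40 min room temperature, stopped and read Ex 365/Em 440 for AC50.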

Test [2] can be described thus: AP1 Signaling Pathway (AID 357).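 Also: ME-180 reporter cells stimulated with EGF at its EC50 level; % is scaled to controls: 0 for no effect and ±100 for the full control effect.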 The settings on record: ME-180 AP-1-bla reporter, EGF-induced, beta-lactamase ratio, 5 h; at 7.69 µM (top of the series) unless noted. Summed up:
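Titration-series screen for positive or negative modulators of EC50 EGF-induced signaling in ME-180 cells carrying an AP-1-driven beta-lactamase reporter. After 5 hours at 37 degrees Celsius, CCF4 460nm/530nm emission ratio gave %Activity; AC50 values derived.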

Test [3] concerns the target Cytochrome P450 1A2 (Homo sapiens) (UniProt P05177). Kind of test: p450-cyp1a2 (AID 410; calls by dose curve; also: potency is read from the fitted curve at half-maximal effect;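 as to activity change, negative = inhibition: -100% = full effect of reference inhibitor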). The note with it: recombinant CYP1A2, luciferin-ME demethylation, luminescence; series mostly up to 57 µM. In outline: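 Luminescent readout of luciferin formed from Luciferin-ME by human CYP1A2; data normalized against complete inhibition by 57 uM furafylline. Enzyme 20nM, substrate 100uM at Km, 100mM KPO4 buffer, 60 min reaction at room temperature.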

Test [4] can be described thus: NFAT Signaling Pathway (AID 444).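 Also: carbachol stimulus at about its EC50 of 1 µM final; % is scaled to controls: 0 for no effect and ±100 for the full control effect.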 The settings on record: Jurkat NFAT-bla M1, carbachol, beta-lactamase ratio, 5 h; at 7.69 µM (top of the series) unless noted. Summed up:
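Read-out: CCF4 FRET ratio (460 nm/530 nm) after 1 h RT dye loading, used for %activity and AC50 from titration series. Cells: Jurkat NFAT-β-lactamase/M1 line, treated with compound plus 1 uM carbachol for 5 h, 37 °C.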

A short description of test [5]: Stat Signaling Pathway (AID 446).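 Also: ME-180 cervical cancer cells given 40 pM IL-6 alongside compound; SIE-controlled beta-lactamase reporter measured as 460/530 nm FRET emission ratio; % is scaled to controls: 0 for no effect and ±100 for the full control effect.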 The settings on record: ME-180 SIE beta-lactamase reporter, IL-6 stimulated, 5 h; at 7.69 µM (top of the series) unless noted. Summed up: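 IL-6/STAT signaling read in ME-180 cells via an SIE beta-lactamase reporter. Stimulus was 40 pM IL-6 (its AC50) for 5 hrs, so both activation and inhibition register.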
The target of test [6] is Glucocorticoid receptor (Homo sapiens) (UniProt P04150). The test can be described thus: GR-EFC Redistribution (AID 451; calls by dose curve; also: potency is read from the fitted curve at half-maximal effect). The note with it: CHO-K1 GR-EFC translocation, beta-gal luminescence, 2 h. Summed up: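 Translocation of GR-ED fusion to nuclear EA restores b-gal, read by luminescence after 1 h room-temperature detection. Engineered CHO-K1 biosensor cells, 1,000/well, exposed 2 h at 37 C to titrations up to 46 uM final.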
Sequence of Glucocorticoid receptor (Homo sapiens) (P04150 whole entry, looked up, the tested form may be a part): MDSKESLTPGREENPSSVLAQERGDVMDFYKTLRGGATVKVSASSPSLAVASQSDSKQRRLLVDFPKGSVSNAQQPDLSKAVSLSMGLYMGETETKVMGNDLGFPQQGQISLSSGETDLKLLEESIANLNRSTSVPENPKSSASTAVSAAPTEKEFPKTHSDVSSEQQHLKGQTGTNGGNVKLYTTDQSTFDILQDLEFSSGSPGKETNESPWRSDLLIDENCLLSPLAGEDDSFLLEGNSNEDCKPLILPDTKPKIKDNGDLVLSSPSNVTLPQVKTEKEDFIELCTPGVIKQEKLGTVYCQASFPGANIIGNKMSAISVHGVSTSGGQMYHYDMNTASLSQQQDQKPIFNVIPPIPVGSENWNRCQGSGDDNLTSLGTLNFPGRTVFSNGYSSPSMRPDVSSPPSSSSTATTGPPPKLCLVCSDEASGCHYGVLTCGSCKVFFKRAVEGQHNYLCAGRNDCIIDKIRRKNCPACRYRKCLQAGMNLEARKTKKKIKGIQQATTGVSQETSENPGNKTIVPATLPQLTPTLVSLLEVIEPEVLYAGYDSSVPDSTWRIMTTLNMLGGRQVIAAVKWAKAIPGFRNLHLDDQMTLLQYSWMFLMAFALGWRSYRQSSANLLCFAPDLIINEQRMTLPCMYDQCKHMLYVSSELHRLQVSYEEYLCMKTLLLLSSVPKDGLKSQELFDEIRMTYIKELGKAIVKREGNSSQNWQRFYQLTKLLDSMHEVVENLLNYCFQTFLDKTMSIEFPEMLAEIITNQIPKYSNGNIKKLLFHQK

Test [7] concerns the target Mitogen-activated protein kinase 10 (Mus musculus) (UniProt Q61831). Kind of test: JNK3 AlphaScreen Assay (AID 530).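 Also: kinase came from lysate of stimulated human HepG2 cells; signal reports phosphorylation of biotinylated GST-cJun 1-79 at Ser73 with 10 µM ATP; % is scaled to controls: 0 for no effect and ±100 for the full control effect.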 The note with it: JNK3 lysate, c-Jun phosphorylation; series mostly up to 57.1 µM. In outline:
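Compound titrations were preincubated 15 minutes at room temperature with substrate, antibody and pre-activated JNK3-containing HepG2 lysate. Reactions were started with 10 uM ATP and stopped with EDTA-containing bead buffer for AlphaScreen detection.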
(In general: In Alpha technology, singlet oxygen from a donor bead excites a nearby acceptor bead.)

For test [8], the target named is 3',5'-cyclic-AMP phosphodiesterase 4B (Homo sapiens) (UniProt Q07343). The test can be described thus: qHTS Assay for Inhibitors of PDE-IV (AID 607; active = well fitted activation curve with a large enough effect in the main read-out, with a control signal flat, not every such curve was filed as active; also: % of control where 0% means no effect). The note with it: HEK293 ACTOne CNG channel cells, membrane potential fluorescence; series mostly up to 22.9 µM. In outline:
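Live HEK293 cells with a modified cyclic nucleotide-gated (CNG) channel report intracellular cAMP via membrane-potential dye fluorescence (ex 535/em 590 nm). Endogenous PDE-IV was targeted. Compounds were tested at up to 22.9 uM final; RO 20-1724 100 uM served as control.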
In general terms: Quantitative high-throughput screening tests each substance at several concentrations.

For test [9], the target named is Cytochrome P450 3A4 (Homo sapiens) (UniProt P08684). The test can be described thus: qHTS Assay for Activators of Cytochrome P450 3A4 (AID 885; active = well fitted curve in the direction sought with a large enough effect; an effect the other way counts as inactive or inconclusive; also: nearly all actives have a fitted effect of over 65% in size; also: potency is read from the fitted curve at half-maximal effect). The settings on record: recombinant CYP3A4, Luciferin-PPXE luminescence, 60 min; series mostly up to 57.1 µM. Summed up:
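Quantitative HTS format: compounds preincubated with 20nM human CYP3A4 and Luciferin-PPXE substrate at KM, reaction started by NADPH regeneration, stopped after 60 min, luciferase luminescence read 20 min later.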

Test [10] is described as follows: Primary qHTS for small molecule stabilizers of the endoplasmic reticulum resident proteome: Secreted ER Calcium Modulated Protein (SERCaMP) assay (AID 1508630; active = well fitted curve in the direction sought with a large enough effect; an effect the other way counts as inactive or inconclusive; also: % is scaled to controls: 0 for no effect and ±100 for the full control effect). The settings on record: SH-SY5Y GLuc-SERCaMP (Gaussia luciferase released on ER calcium loss) secretion, thapsigargin, luminescence; series mostly up to 38.4 µM. In outline:
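GLuc-SERCaMP-expressing SH-SY5Y cells, pretreated 16 h with compound, are challenged with thapsigargin to empty ER calcium stores; after 4 h, coelenterazine is added directly to the medium and luminescence is imaged.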

Test [11] concerns the target Cytochrome P450 3A4 (Homo sapiens) (UniProt P08684). The test can be described thus: qHTS Assay for Inhibitors and Substrates of Cytochrome P450 3A4 (AID 884; active = well fitted curve in the direction sought with a large enough effect; an effect the other way counts as inactive or inconclusive; also: nearly all actives have a fitted effect of over 50% in size; also: potency is read from the fitted curve at half-maximal effect). The note with it: recombinant CYP3A4, Luciferin-PPXE luminescence; series mostly up to 57.1 µM. Summed up: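 20 nM human CYP3A4 with 25 uM Luciferin-PPXE (at KM) in 200 mM KPO4, preincubated 10 min with compound; NADPH regeneration started a 60 min RT reaction. Luciferin detected by luminescence, normalized to 57 uM ketoconazole as full inhibition.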

Test [12] in a line: qHTS Assay for Identification of Small Molecule Agonists for Hypoxia Response Element Signaling Pathway (AID 914; active = well fitted activation curve with a large enough effect in the signal ratio, with a control signal flat, not every such curve was filed as active; the % refers to the signal ratio; also: % of control where 0% means no effect). The note with it: ME-180 (cervical carcinoma) HRE-bla reporter, beta-lactamase ratio, CoCl2, 17 h; activation: stronger effect = higher value. Summed up:
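Reporter activity (beta-lactamase, CCF4 460nm/530nm ratio) in HRE-bla ME-180 cells is recorded after 17 h compound exposure with EC50 CoCl2 at 37 degrees Celsius. AC50 values come from titration data.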

The values below come from PubChem BioAssay (NCATS).

Structures are written as SMILES. A number with no mark means an inactive call. Inconclusive results are not listed. Activity calls are given as the source filed them. Unless noted, calls follow the shape of the dose curve; as a rule, active = well fitted curve in either direction with a large enough effect (not every such curve was filed as active); inconclusive = small, poorly fitted or top-dose-only effect, or another doubt; inactive = flat fitted curve, though single readings scatter. Some results are limits rather than exact numbers.

Sequence of 3',5'-cyclic-AMP phosphodiesterase 4B (Homo sapiens) (Q07343 whole entry, looked up): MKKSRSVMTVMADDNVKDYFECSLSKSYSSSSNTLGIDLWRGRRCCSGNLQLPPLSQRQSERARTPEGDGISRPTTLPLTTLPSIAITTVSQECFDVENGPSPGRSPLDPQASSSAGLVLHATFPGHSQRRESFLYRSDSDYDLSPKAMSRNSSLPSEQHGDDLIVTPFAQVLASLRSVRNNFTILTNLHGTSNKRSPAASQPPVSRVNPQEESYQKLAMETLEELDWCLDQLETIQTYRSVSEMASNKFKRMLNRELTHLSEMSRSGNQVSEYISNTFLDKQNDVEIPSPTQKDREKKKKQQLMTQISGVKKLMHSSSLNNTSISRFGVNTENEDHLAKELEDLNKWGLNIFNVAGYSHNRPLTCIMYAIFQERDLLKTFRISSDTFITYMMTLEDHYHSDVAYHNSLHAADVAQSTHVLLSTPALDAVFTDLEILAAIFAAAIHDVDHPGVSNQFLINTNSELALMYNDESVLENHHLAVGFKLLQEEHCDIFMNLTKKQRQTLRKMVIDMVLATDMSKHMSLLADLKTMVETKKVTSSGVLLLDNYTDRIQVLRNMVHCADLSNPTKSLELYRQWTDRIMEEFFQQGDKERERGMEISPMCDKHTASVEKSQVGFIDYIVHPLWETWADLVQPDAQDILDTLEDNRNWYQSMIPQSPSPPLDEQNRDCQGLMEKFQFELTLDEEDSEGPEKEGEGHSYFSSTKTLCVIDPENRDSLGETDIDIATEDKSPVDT
Sequence of Lysosomal acid glucosylceramidase (Homo sapiens) (P04062 whole entry, looked up): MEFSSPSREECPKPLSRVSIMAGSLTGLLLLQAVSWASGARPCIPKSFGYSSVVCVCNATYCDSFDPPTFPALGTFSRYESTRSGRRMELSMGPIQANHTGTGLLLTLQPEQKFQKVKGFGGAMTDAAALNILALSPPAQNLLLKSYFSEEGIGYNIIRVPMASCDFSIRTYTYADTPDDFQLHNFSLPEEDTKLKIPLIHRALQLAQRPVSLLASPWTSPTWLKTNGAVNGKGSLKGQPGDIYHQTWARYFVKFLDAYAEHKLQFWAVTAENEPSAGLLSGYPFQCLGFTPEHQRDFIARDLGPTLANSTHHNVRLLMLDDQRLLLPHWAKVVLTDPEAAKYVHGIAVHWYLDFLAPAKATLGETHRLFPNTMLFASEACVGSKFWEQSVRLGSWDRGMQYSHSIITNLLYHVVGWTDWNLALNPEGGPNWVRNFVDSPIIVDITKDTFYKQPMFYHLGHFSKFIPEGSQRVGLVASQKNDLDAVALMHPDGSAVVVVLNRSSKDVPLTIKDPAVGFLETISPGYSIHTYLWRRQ
Sequence of Cytochrome P450 1A2 (Homo sapiens) (P05177 whole entry, looked up): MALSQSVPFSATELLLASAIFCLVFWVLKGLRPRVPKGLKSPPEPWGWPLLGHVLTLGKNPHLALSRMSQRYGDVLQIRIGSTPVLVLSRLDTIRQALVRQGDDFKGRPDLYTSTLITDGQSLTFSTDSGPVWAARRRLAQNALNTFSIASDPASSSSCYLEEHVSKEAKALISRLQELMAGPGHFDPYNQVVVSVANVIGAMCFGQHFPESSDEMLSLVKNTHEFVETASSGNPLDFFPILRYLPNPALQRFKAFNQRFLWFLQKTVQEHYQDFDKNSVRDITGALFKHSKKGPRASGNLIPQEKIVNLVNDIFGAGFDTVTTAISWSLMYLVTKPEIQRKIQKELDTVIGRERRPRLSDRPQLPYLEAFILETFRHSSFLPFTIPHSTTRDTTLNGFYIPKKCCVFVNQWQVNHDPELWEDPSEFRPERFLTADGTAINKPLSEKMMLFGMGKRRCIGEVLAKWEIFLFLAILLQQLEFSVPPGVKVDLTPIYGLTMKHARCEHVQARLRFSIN
Sequence of Cytochrome P450 3A4 (Homo sapiens) (P08684 whole entry, looked up): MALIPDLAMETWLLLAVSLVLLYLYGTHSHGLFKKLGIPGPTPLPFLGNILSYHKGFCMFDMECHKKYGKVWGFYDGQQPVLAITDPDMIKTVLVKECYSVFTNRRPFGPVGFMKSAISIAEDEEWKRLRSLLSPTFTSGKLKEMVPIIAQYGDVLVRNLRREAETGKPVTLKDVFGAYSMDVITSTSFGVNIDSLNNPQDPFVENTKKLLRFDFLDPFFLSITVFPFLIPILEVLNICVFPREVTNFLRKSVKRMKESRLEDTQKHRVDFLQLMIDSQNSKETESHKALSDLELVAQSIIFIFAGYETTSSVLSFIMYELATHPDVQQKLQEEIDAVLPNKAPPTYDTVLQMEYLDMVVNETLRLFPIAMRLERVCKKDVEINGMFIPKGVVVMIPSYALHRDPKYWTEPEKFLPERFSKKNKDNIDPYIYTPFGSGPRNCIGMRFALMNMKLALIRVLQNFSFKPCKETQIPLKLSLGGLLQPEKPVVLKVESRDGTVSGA

As to `COC(=O)N1CCC2(CCCN(C(=O)Nc3ccc(OC)cc3)C2)CC1`, the Potency in [1] was more than 11.4 µM; in test [3], 20 µM (active); in test [6], more than 46 µM. Besides, the activity change, negative = inhibition is -3.8% in test [2] and -6.91% in [4]. In [5], the activity, negative = inhibition was -13.9%. In addition, the Potency entry in test [7], in test [8] and in test [9] was “inactive” each time. For the same molecule, the outcome in test [10] was inactive.
On to `O=C(c1cccc(F)c1)N1CCC2(CC1)CCN(c1ccc(-c3ccccc3)cc1)CC2`, for which the Potency in test [1] is more than 11.4 µM; in [6], more than 46 µM; in test [9], 12.6 µM (active). For the same molecule, the activity change, negative = inhibition was 4.61% in test [2] and 0.978% in test [4]. Moreover, the Potency entry in test [3], in test [7], in test [8] and in test [11] was “inactive” each time. Further, in [5], the activity, negative = inhibition is -7.26%. For the same molecule, the outcome in test [10] was inactive.
Consider `COc1ccc(C(=O)N2CCC3(CCCN(c4ncccn4)C3)CC2)cc1`, for which the Potency is more than 11.4 µM in [1], 20 µM (active) in test [3] and more than 46 µM in [6]. Moreover, the activity change, negative = inhibition in test [2] was 0.224%; in test [4] it was 13.8%. Besides, in test [5], the activity, negative = inhibition was -4.23%. Moreover, the Potency entry in [7], in test [8] and in test [9] was “inactive” each time. For the same molecule, the outcome in test [10] was inactive.
On to `COc1ccc(C(=O)N2CCC[C@@]3(CCN(C(=O)Nc4cccc(C#N)c4)C3)C2)cc1`, for which the results for the Potency in test [1], in test [6] and in test [11] were more than 11.4 µM, more than 46 µM and 7.94 µM (active), respectively. The values for the activity change, negative = inhibition in test [2] and in test [4] were -11.5% and 16.6%, respectively. Besides, the Potency result in test [3], in test [7], in test [8] and in test [9] was “inactive” in each case. The activity, negative = inhibition in test [5] is 1.52%. Also, the result in [10] was inactive.
In the case of `COc1ccc(C(=O)N2CCC3(CCN(Cc4ccncc4)CC3)CC2)cc1`, the Potency in [1] is more than 11.4 µM; in [6] it was more than 46 µM. The activity change, negative = inhibition in [2] was -7.79%; in test [4] it was -24.2%. The Potency result in test [3], in test [7], in test [8] and in [9] was “inactive” throughout. Further, the activity, negative = inhibition in test [5] is 11.1%. For the same molecule, in [10], the outcome was inactive.
On to `O=C(Nc1ccccc1)N1CCC2(CC1)CCN(C(=O)c1cccc(F)c1)CC2`, for which the Potency in test [1] was more than 11.4 µM; in [3], 10 µM (active); in test [6], more than 46 µM; in test [9] it was 12.6 µM (active). In addition, the activity change, negative = inhibition is 2.8% in test [2] and 14.6% in [4]. In addition, in [5], the activity, negative = inhibition was -12.9%. Moreover, the Potency entry in test [7], in [8] and in [11] was “inactive” in each case. In addition, the activation in test [12] is -13.7%. In addition, the result in test [10] was inactive.
Turning to `CS(=O)(=O)N1CCC2(CC1)CN(c1ncccn1)C2`, the Potency in [1] was more than 11.4 µM; in test [6], more than 46 µM. Also, the activity change, negative = inhibition in [2] is -16%; in test [4] it was -5.62%. Further, the Potency entry in [3], in [7], in test [8] and in test [9] was “inactive” in each case. For the same molecule, the activity, negative = inhibition in test [5] was 6.56%. Moreover, the outcome in test [10] was inactive.
With `COC(=O)N1CCC[C@@]2(CCN(C(=O)Nc3ccc(OC)cc3)C2)C1`, the Potency in [1] is more than 11.4 µM; in test [6], more than 46 µM. Besides, the activity change, negative = inhibition in test [2] is -11%; in [4] it was -1.85%. For the same molecule, the Potency entry in test [3], in test [7], in [8] and in test [9] was “inactive” in each case. Moreover, the activity, negative = inhibition in test [5] was 3.7%. Moreover, in [10], the outcome was inactive.
